SMN2 splice enh: SMN2 splice variant enhancement; HEK293 SMN2-luciferase splicing reporter, luminescence, 30-36 h; Potency, µM (series often up to 46.1 µM), inactives show at the top dose activity change, positive = activation, hits mostly activators; actives 2.8% (n = 210,000); AID 1458; also: % of control where 0% means no effect; nearly all actives have a fitted effect of over 55% in size
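qHTS luciferase splicing reporter: luminescence rises when SMN2 exon 7 is included in transfected HEK293 cells. Compound exposure lasted 30-36 h at 37C, with 4.5 mM final sodium butyrate as control, followed by a ONE-Glo read.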
NPC1 promoter act: activates the NPC1 promoter; Huh7 NPC1 promoter luciferase reporter, 24 h; Potency, µM (doses to about 9.22 µM), for the others: top-dose activation, hits mostly activators; actives 2.4% (n = 320,000); AID 485313; also: % of control where 0% means no effect; nearly all actives have a fitted effect of over 60% in size
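Cells: Huh7 expressing luciferase under the NPC1 promoter, 1500/well. Seeded 2 h, compound added, incubated 24 h at 37 °C. Luciferase reagent, 10 min ambient, then luminescence.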
Rab9 prom act: Rab9 promoter activation. actives 2.8% (n = 320,000). Potency, µM (top dose mostly 9.22 µM), for the others: at the highest dose activation, negative = inhibition, hits mostly activators. Huh7 Rab9 promoter-luciferase reporter, luminescence, 24 h; also: % of control where 0% means no effect; nearly all actives have a fitted effect of over 60% in size
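Rab9 promoter-driven luciferase in stably transfected Huh7 cells; 1500 cells/well rested 2 h, exposed to compound in DMSO for 24 h at 37 °C, 5% CO2. Luminescence read 10 min after adding luciferase reagent at ambient temperature.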
ELG1 genotoxic: genotoxicity induction in ELG1-luciferase HEK293T cells; HEK293T ELG1-luciferase reporter, luminescence, 16 h; actives 1.3% (n = 330,000); AID 504466; Potency, µM (top dose mostly 46 µM), for the others: at the highest dose activity change, positive = activation, actives largely listed as activators; also: % of control where 0% means no effect; nearly all actives have a fitted effect of over 60% in size
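Reporter readout depends on ELG1 protein level, which increases with genetic stress. After 16 hr compound exposure at 37 °C, luciferase activity was quantified using ONE-Glo.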
FLuc counter: counter-screen for miR-21 project: firefly luciferase inhibitors or activators; P08659; AID 588342; actives 6.9% (n = 360,000); Potency, µM (doses to about 57.5 µM), for inactives: at the highest dose activity change, negative = inhibition, actives largely listed as inhibitors; purified FLuc, Km substrates, luminescence inhibition;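 also: plate controls were vehicle for no effect and reference inhibitor for full effect; nearly all actives have a fitted effect of over 55% in size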
Target sequence (P08659 whole entry, looked up): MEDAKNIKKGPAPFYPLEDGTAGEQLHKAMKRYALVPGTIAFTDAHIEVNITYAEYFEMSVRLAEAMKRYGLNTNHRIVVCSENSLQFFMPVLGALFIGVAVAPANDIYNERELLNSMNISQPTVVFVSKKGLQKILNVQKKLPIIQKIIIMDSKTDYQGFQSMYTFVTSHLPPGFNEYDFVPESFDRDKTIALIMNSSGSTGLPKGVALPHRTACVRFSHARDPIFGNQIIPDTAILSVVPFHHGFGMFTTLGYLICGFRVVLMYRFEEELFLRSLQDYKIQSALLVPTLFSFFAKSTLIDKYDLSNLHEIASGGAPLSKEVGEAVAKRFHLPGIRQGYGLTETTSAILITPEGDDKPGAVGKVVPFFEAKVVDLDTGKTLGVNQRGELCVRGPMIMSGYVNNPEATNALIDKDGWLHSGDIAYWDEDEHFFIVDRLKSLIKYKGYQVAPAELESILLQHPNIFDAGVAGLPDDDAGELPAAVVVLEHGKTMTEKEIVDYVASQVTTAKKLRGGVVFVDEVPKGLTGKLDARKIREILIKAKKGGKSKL
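Purified P. pyralis luciferase (10nM final) with 10uM D-luciferin and 10uM ATP (Km levels) in 50mM Tris acetate pH 7.5, 10mM Mg acetate, 0.01% Tween-20, 0.05% BSA; qHTS 6-point titration, ~60 µM downward; luminescence read.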
p53 reactivation: mutant p53 re-activation in reporter cells; Potency, µM (titrated, usually from 92.2 µM), without a hit: at the highest dose activity change, positive = activation, actives largely listed as activators; H1299 p53-A138V BP100-luciferase reporter, luminescence, 24 h; actives 0.063% (n = 320,000); also: % of control where 0% means no effect; nearly all actives have a fitted effect of over 45% in size
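H1299 (p53-null), stable ts p53-A138V + BP100-Luc; 1000 cells/well, Opti-MEM/10% FBS; cpd 4 pt, 1:5; 24 h, 37 deg C, 5% CO2; detection reagent 10 min RT; luminescence.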
The depositor's hits bear a star; ! = a repeat was not active. Most compounds without a hit are left out; they make up all but 7.4% or so of the library. Calls follow the shape of the dose curve; as a rule, active = well fitted curve in the direction sought with a large enough effect; inconclusive = small, poorly fitted or top-dose-only effect, or another doubt; inactive = no such curve, though single readings can be large; an effect the other way counts as inactive or inconclusive. Potency is read from the fitted curve at half-maximal effect.

Results for Brc1ccc(Nc2nc(-c3cccnc3)cs2)cc1 ?
SMN2 splice enh: 14µM*; NPC1 promoter act: 0%; Rab9 prom act: 29%; ELG1 genotoxic: inconclusive; FLuc counter: inconclusive; p53 reactivation: 3%

Results for Cc1cc(N/N=C/c2ccc3c(c2)OCO3)nc2ccccc12 ?
NPC1 promoter act: inconclusive; Rab9 prom act: 2.5µM*; ELG1 genotoxic: 14%; FLuc counter: 2.7µM*; p53 reactivation: inconclusive

Results for Cc1ccc(C)c(NC(=O)CSc2nnc(-c3cc(C)[nH]n3)n2N)c1 ?
NPC1 promoter act: 4%; Rab9 prom act: 10%; ELG1 genotoxic: 1%; FLuc counter: 2%; p53 reactivation: 1%

How did O=C(NCc1ccccc1)C12CC3CC(CC(C3)C1)C2 do in these assays?
SMN2 splice enh: -8%; NPC1 promoter act: -2%; Rab9 prom act: 29%; ELG1 genotoxic: -7%; FLuc counter: -1%; p53 reactivation: -2%

How did Cc1ccc(NC(=O)C(Cc2c[nH]c3ccccc23)NC(=O)OC(C)(C)C)c(C)c1 (stereo not given) do in these assays?
SMN2 splice enh: -33%; FLuc counter: 2%

Results for COc1ccc(C(c2sc3ncnn3c2O)N2CC(C)OC(C)C2)cc1OC (stereo not given) ?
SMN2 splice enh: 24%; NPC1 promoter act: -2%; Rab9 prom act: -2%; ELG1 genotoxic: 15%; FLuc counter: 19µM*; p53 reactivation: inconclusive

How did O=C(c1cc(-c2cccs2)nc2ccccc12)N1CCN(c2ccccc2)CC1 do in these assays?
SMN2 splice enh: -17%; NPC1 promoter act: -9%; Rab9 prom act: -1%; ELG1 genotoxic: -13%; FLuc counter: 11µM*; p53 reactivation: -3%

Results for Cc1cccc(C(=O)NNC2=CC(=O)CC(C)(C)C2)c1O ?
NPC1 promoter act: 25%; Rab9 prom act: inconclusive; ELG1 genotoxic: inconclusive; FLuc counter: 11µM*; p53 reactivation: 6%

How did Cc1sc(NC(=S)NC(=O)c2ccc(C(C)(C)C)cc2)c(C#N)c1C do in these assays?
SMN2 splice enh: inconclusive; NPC1 promoter act: -4%; Rab9 prom act: -2%; ELG1 genotoxic: 0%; FLuc counter: -11%; p53 reactivation: 4%

What do the screens show for `NNC(=O)c1ccc(COc2ccc3ccccc3c2)cc1`?
NPC1 promoter act: inconclusive; Rab9 prom act: 18%; ELG1 genotoxic: 1%; FLuc counter: 6µM*; p53 reactivation: 3%

Results for CCOc1cccc2cc(C(=O)NCc3ccc(F)cc3)c(=N)oc12 ?
NPC1 promoter act: -3%; Rab9 prom act: -2%; ELG1 genotoxic: inconclusive; FLuc counter: 15µM*; p53 reactivation: 3%

How did O=C(c1ccco1)N1CCC2(CCCN(C(c3ccccc3)c3ccccc3)C2)CC1 do in these assays?
SMN2 splice enh: -16%

How did COc1ccc(NCC(=O)N/N=C/c2ccc3c(c2)OCCO3)cc1 do in these assays?
SMN2 splice enh: inconclusive; NPC1 promoter act: 2%; Rab9 prom act: -3%; ELG1 genotoxic: -1%; FLuc counter: 19µM*; p53 reactivation: 11%

Results for O=C(Nn1cnnc1)c1cc2c(s1)CCCCC2 ?
SMN2 splice enh: inconclusive; NPC1 promoter act: 15%; Rab9 prom act: 18%; ELG1 genotoxic: inconclusive; FLuc counter: 6.7µM*; p53 reactivation: inconclusive

What do the screens show for `Cc1ccc(NC(=O)N2C(=O)C3(OCCO3)c3ccccc32)cc1`?
SMN2 splice enh: inconclusive; NPC1 promoter act: 3.2µM*; Rab9 prom act: 2µM*; ELG1 genotoxic: inconclusive; FLuc counter: inconclusive; p53 reactivation: 16%

How did Cc1ccc(C)c(NC(=O)CSc2nccn2Cc2ccco2)c1 do in these assays?
NPC1 promoter act: inconclusive; Rab9 prom act: inconclusive; ELG1 genotoxic: inconclusive; FLuc counter: inconclusive; p53 reactivation: 18%

What do the screens show for `COc1ccccc1NC(=O)Nc1ccncc1`?
SMN2 splice enh: -34%; NPC1 promoter act: -3%; Rab9 prom act: -2%; ELG1 genotoxic: -13%; FLuc counter: 4%; p53 reactivation: 1%

How did COc1ccc2[nH]c(-c3ccc(C)cc3)cc(=O)c2c1 do in these assays?
SMN2 splice enh: 1.3µM*; NPC1 promoter act: inconclusive; Rab9 prom act: 2.5µM*; ELG1 genotoxic: 2.9µM*; FLuc counter: 1.5µM*; p53 reactivation: inconclusive

What do the screens show for `CCOc1c(Cl)cc(C(=O)Nc2ccccc2C(=O)O)cc1Cl`?
SMN2 splice enh: inconclusive; NPC1 promoter act: 25%; Rab9 prom act: inconclusive; ELG1 genotoxic: 1%; FLuc counter: 19µM*; p53 reactivation: 25%

Results for COc1ccc(/C=C2\Oc3cc(OCC(=O)N4CCC[C@H]4C(=O)O)ccc3C2=O)c(OC)c1OC ?
NPC1 promoter act: -5%; Rab9 prom act: 1%; ELG1 genotoxic: 7%; FLuc counter: inconclusive; p53 reactivation: 28%

Results for Cc1ccc(NC(=S)N2CCN(Cc3ccccc3)CC2)cc1 ?
SMN2 splice enh: -58%; NPC1 promoter act: 0%; Rab9 prom act: 14%; ELG1 genotoxic: 34%; FLuc counter: 12µM*; p53 reactivation: 16%

Results for COc1cccc(C(=O)Nc2cc(C(=O)NCCc3ccccc3)ccc2Cl)c1 ?
SMN2 splice enh: 11µM*; NPC1 promoter act: 9%; Rab9 prom act: 13%; ELG1 genotoxic: inconclusive; FLuc counter: -18%; p53 reactivation: 27%

How did CCOC(=O)N1CCN(C(=O)CN(c2ccc(C)cc2C)S(=O)(=O)c2ccccc2)CC1 do in these assays?
SMN2 splice enh: 7%; FLuc counter: -3%

Results for CCOC(=O)Cc1csc(NC(=S)NC(=O)c2ccc(Cl)cc2)n1 ?
SMN2 splice enh: -1%; NPC1 promoter act: -7%; Rab9 prom act: -10%; ELG1 genotoxic: 0%; FLuc counter: 12µM*; p53 reactivation: -18%

Results for CCc1cccc(NC(=O)CCc2c(C)nn(-c3ccc(N4CCOCC4)nn3)c2C)c1 ?
NPC1 promoter act: 13%; Rab9 prom act: 8%; ELG1 genotoxic: 3%; FLuc counter: 17µM*; p53 reactivation: 4%

Results for Cc1ccc(Nc2nnc(SCC(=O)N(C)C3CCS(=O)(=O)C3)s2)cc1 (stereo not given) ?
SMN2 splice enh: inconclusive; NPC1 promoter act: 23%; Rab9 prom act: 25%; ELG1 genotoxic: 12%; FLuc counter: 8.5µM*; p53 reactivation: 1%

What do the screens show for `COc1ccc(-c2nnn(-c3cc(Cl)cc(Cl)c3)c2N)cc1`?
NPC1 promoter act: 2%; Rab9 prom act: 1%; ELG1 genotoxic: 1%; FLuc counter: -19%; p53 reactivation: 0%

What do the screens show for `CCOc1ccc(N2CC(NC(=O)c3ccc(S(=O)(=O)N4CCCC4)cc3)CC2=O)cc1` (stereo not given)?
FLuc counter: -1%
